# High-throughput results as filed in PubChem BioAssay.
# Hits are enriched below; roughly 1.2% of the tested compounds scored in any of these assays.
# TNFa cytotox = cytotoxicity in TNFa-stimulated HUVEC, primary screen, cytotoxicity control for VCAM1 expression modulator project, imaging, Hoechst nuclei count | actives 0.17% (n = 93,000) | AID 848, 2007 | cell count reduction, % at 2 µM | HUVEC TNFalpha-stimulated, Hoechst cell count;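 active = cell count reduction exceeding the screen mean by over 5 SD, scaled to untreated wells per plate, cut at about 78% in these data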;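 also: cells counted after 24 h of TNF alpha exposure following the 1 h pretreatment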
# NFkB transloc inh = inhibitors of IL-1B driven NFkB p65 nuclear import, primary screen, imaging, HUVEC, IL-1B stimulus, high-content imaging; inhibition, % at 2 µM; HUVEC IL-1B NFkB p65 nuclear translocation imaging; actives 0.43% (n = 94,000);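 active = inhibition above about 30% together with a positive call from visual inspection of the well image, limit read from the data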;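 also: nuclear over cytoplasmic p65 intensity ratio measured by imaging; 0% = IL-1B stimulated DMSO wells and 100% = unstimulated DMSO wells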
# IL1B NFkB pot = enhancers of NFkB p65 translocation in HUVEC – imaging, IL-1B stimulus, high-content imaging, primary screen | HUVEC IL-1B NFkB p65 nuclear translocation imaging | actives 0.3% (n = 94,000) | activation, % at 2 µM;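 active = activation above 40%, about the mean plus 3 SD, also judged a hit on visual image review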;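 also: percent activation is computed from the nuclear over cytoplasmic p65 intensity ratio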
# Phagocyt inh = inhibitors of macrophage phagocytosis, primary screen, imaging, J774A.1 cells, IgG beads | inhibition, % at 5 µM | AID 1029, 2008 | actives 0.07% (n = 110,000) | J774A.1 macrophage IgG-bead phagocytosis;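 active = inhibition above the mean of the plate negative controls plus 5 SD, cut at about 13% in these data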;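 also: phagocytic index as fraction of beads internalized from green versus red external bead signal; plate controls were DMSO negative control for no effect and cytochalasin-D positive control for full effect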
# VCAM1 TNFa inh = inhibitors of TNFa-induced VCAM1 expression, primary screen, imaging, HUVEC, TNFa stimulus, immunofluorescence; inhibition, % at 2 µM; actives 0.48% (n = 95,000); HUVEC TNFa-induced VCAM-1 immunofluorescence, high-content imaging;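 active = inhibition above the batch mean plus 3 SD, with images confirmed as a hit by eye, cut at about 37% in these data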;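 also: 0% = TNF-stimulated DMSO wells and 100% = unstimulated control wells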
# IL1B cytotox = cytotoxicity in IL-1B stimulated HUVEC, primary screen, cytotoxicity control for IL-1B NFkB translocation project, imaging, Hoechst nuclear count, IL-1B stimulus | HUVEC cell count loss | AID 845, 2007 | cell count reduction, % at 2 µM | actives 0.41% (n = 94,000);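 active = cell count reduction more than 3 SD above the screen-wide mean, cut at about 70% in these data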;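 also: normalized per plate to untreated control cells as the no-loss baseline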
# The depositor's hits bear a star; ? = inconclusive; . = no result given; + = active, no number.
SMILES,TNFa cytotox,NFkB transloc inh,IL1B NFkB pot,Phagocyt inh,VCAM1 TNFa inh,IL1B cytotox
Cc1cc(C(=O)Cn2ncc(Cl)c(Cl)c2=O)c(C)n1CC(F)(F)F,.,.,.,-11,.,.
c1ccc(CNc2nc3ccccc3n2CCN2CCOCC2)nc1,-2,-4,4,0,8,-2
CCn1cc(C(=O)OCc2ccc(F)cc2)c(=O)c2ccc(C)nc21,-19,6,-6,-1,18,86*
Cc1ccc(Nc2nc(-c3c(C)nc4ncccn34)cs2)cc1,40,24,-24,.,12,36
COc1ccc(OC)c(N(CC(=O)NC2CC2)S(=O)(=O)c2ccc(C)cc2)c1,90*,2,-2,2,-46,-12
CCCCNS(=O)(=O)c1ccc(OC)c(C)c1,-24,1,-1,.,6,-12
CN(C)Cc1cnc2ccc(Cl)cn12,-2,97*,-97,-3,15,87*
COc1ccc(/C=N/NC(=O)c2ccc3ccccc3c2)cc1OS(=O)(=O)c1ccc(NC(C)=O)cc1,21,8,-8,.,29,8
CCn1nc(NC(=O)c2ccncc2)c2cc3cccc(C)c3nc21,24,0,0,0,3,9
Cc1ccc(NC(=O)COC(=O)/C=C/c2c(C)nn(-c3ccc(F)cc3)c2Cl)cc1F,.,.,.,-11,.,.
CCOc1cc(/C=N\NC(=O)Cc2ccccc2)ccc1OCC(=O)Nc1ccc(C)c(C)c1,15,0,0,1,52*,-13
Cc1ccc(/C=C/C2=Cc3c(sc(NC(=O)CSc4n[nH]c(N)n4)c3C#N)C(C)(C)C2)o1,-30,50*,-50,.,9,-23
Cc1noc(C)c1S(=O)(=O)N1CCC2(CC1)OCCO2,95*,-19,19,.,88*,-27
COc1ccc(N2CCN(C(CNC(=O)c3ccco3)c3cccnc3)CC2)cc1 (stereo not drawn),-44,-40,40*,-1,-18,-12
O=C(CN1CCCCCC1)N1c2ccccc2C=Cc2ccccc21,-14,31*,-31,-1,-16,3
CSc1nc2ccccc2n1Cc1c(Cl)cccc1Cl,24,6,-6,-2,17,21
CCOc1ccc(OCC)c(NC(=O)c2ccc(CNc3c(N4CCOCC4)c(=O)c3=O)cc2)c1,-3,-70,70*,-1,-9,-3
COc1cc(/C=N/Nc2snc(SC)c2C#N)ccc1O,-14,-7,7,.,43*,14
COC(=O)c1c(NC(=O)COC(=O)Cn2cnc3ccccc32)sc2c1CCCC2,.,.,.,-7,.,.
O=c1cc(-c2ccco2)oc2c1ccc1ccccc12,-16,-11,11,2,9,-7
CCOC(=O)C1=C(Cc2ccc(F)cc2)C(=O)c2ccccc2C1=O,7,-59,59*,0,15,1
COc1ccccc1C(=O)Nc1nnc(-c2ccc3c(c2)CCCC3)o1,-25,53*,-53,1,18,-14
COc1ccc(S(=O)(=O)N(C)CC(=O)NC2CCCCC2)cc1Cl,-4,-1,1,0,-11,14
C=CCn1c(SCC(=O)Nc2ccc(C(=O)OCC)cc2)nnc1-c1sc(N)nc1C,-8,5,-5,-3,92*,1
CC(C)CC(=O)NC(NC(=S)Nc1sc2c(c1C#N)CCCC2)C(Cl)(Cl)Cl (stereo not drawn),-27,-6,6,.,-8,-100
SMILES,TNFa cytotox,NFkB transloc inh,IL1B NFkB pot,Phagocyt inh,VCAM1 TNFa inh,IL1B cytotox
Cc1ccc2c(C)ccc(O)c2n1,-18,1,-1,0,6,76*
Cc1ccc(-n2cnnn2)c(S(=O)(=O)N2CCOCC2)c1,-1,35*,-35,-3,-10,-67
COC(=O)Nc1nc(-c2ccccc2)c(C(=O)c2ccc(Cl)cc2)s1,-6,5,-5,5,5,2
COc1ccc(-n2c(Cc3cccn3C)nnc2SCC(=O)NCC2CCCO2)cc1 (stereo not drawn),-18,37*,-37,1,6,11
CN(C)c1ccnc(NCc2ccccc2)c1C#N,-1,-14,14,0,-20,-24
O=C(c1cc2n(n1)C(C(F)(F)F)CC(c1ccco1)N2)N1CCc2ccccc2C1 (stereo not drawn),-15,11,-11,1,9,75*
Cc1ccc(NC(=O)CCn2c(=O)oc3ccccc32)cc1,-30,5,-5,-2,9,13
Cc1ccc2[nH]c(C(=O)O)c(-c3ccccc3)c2c1,3,6,-6,-2,-3,12
COc1ccc(OC)c(N(CC(=O)Nc2cccnc2)S(=O)(=O)c2ccc(C)cc2)c1,-44,60*,-59,0,25,2
S=C(Nc1ccc(N2CCOCC2)cc1)Nc1ccc2nc(-c3ccco3)c(-c3ccco3)nc2c1,7,45*,-45,0,-10,-3
O=C(CSCc1ccc(F)cc1)N1CCOCC1,-16,-10,10,1,-16,11
CCOC(=O)c1cc(=O)c2c([N+](=O)[O-])ccc(OC)c2o1,.,.,.,-3,.,.
Cc1ccc(Nc2nc(N)nc(CN3CCN(c4ccccc4)CC3)n2)cc1Cl,-20,-10,10,+,13,-8
CCCC(=O)C1=C(O)C(C(=O)OC)C(C)(C)CC1=NC(C)(C)C (stereo not drawn),2,45*,-45,0,-22,8
COc1ccc(C(=O)NC(=S)Nc2ccc(N3CCOCC3)c(Cl)c2)cc1[N+](=O)[O-],.,.,.,-2,.,.
CN(Cc1ccccc1)C(=O)c1ccccc1NC(=O)c1ccco1,-2,-42,42*,.,6,88*
O=C1CC(N2CCOCC2)C(=O)N1Cc1ccc(N2CCCC2=O)cc1 (stereo not drawn),-15,-42,?,-1,-3,16
CC(C)(C)NC(=O)C1N(c2cccnc2)C(=O)C2C(C(=O)Nc3ccccc3F)C3(C)C=CC21O3 (stereo not drawn),-10,-5,5,0,-4,12
CCCOc1cccc(NC(=O)OC2CCN(C)CC2)c1,.,.,.,2,.,.
O=C1CC(C(=O)Nc2ccc(Br)cc2)C2(CCCC2)O1 (stereo not drawn),4,25,-25,0,-3,82*
Cc1ccc(N(CN2CCCC2=O)C(=O)c2ccc(OC(C)C)cc2)cc1,79*,6,-6,-1,62,2
CCCOC(=O)c1ccc(NC(=O)Oc2ccccc2)cc1,100*,12,-12,.,?,-26
